# Results filed as inconclusive are left out. The source made the active and inactive calls. Calls follow the shape of the dose curve; as a rule, active = well fitted inhibition curve with a large enough effect; inconclusive = small, poorly fitted or top-dose-only effect; inactive = no such curve, though single readings can be large or run the other way. Positions of bridges follow the written chain, without caps; N, C: chain ends. Non-standard residues stand in square brackets, D forms with d. Residues, ends and D or L forms follow the SMILES beside them. ξ: configuration not given here. *: point of attachment. Octanoyl(6-Me) = CCC(C)CCCCC(=O)*; ξThr(3R) = C[C@@H](O)C(N)C(=O)O; dDab = NCC[C@@H](N)C(=O)O; Dab = NCC[C@H](N)C(=O)O
# Experiment: qHTS Screen of the MIPE 4.0 Collection Against Ewings Sarcoma (TC71) (AID 1259253); also: nearly all actives have a fitted effect of over 40% in size
# Details: TC71 Ewing sarcoma viability, CellTiter-Glo, 48 h; series mostly up to 45.8 µM
# Source text: There is a large unmet medical need for treatments for Ewing sarcoma, a pediatric sarcoma. We sought to identify compounds that inhibited Ewing sarcoma cells in vitro with the goal to then test promising drugs in two drug combinations in vitro to look for synergistic drug combinations. Promising combinations would then proceed to additional validation, including in vivo testing.
# Using the NCATS developed oncology compound library called the Mechanism of Interrogation Plate (MIPE), four Ewing sarcoma cell lines were evaluated (TC32, TC71, RDES, EW8). Compounds, in a 12-point titration series, were incubated with cells for 48 hours and the read out was cell viability (CellTiter-Glo from Promega). These initial experiments were used to select appropriate concentrations of each single agent for subsequent two-drug matrix combinations such that the concentrations in the matrices would span both activity and non-activity.
# Cells, in the log phase of growth, were seeded in 5 uL of RPMI plus 5% FBS, […] L-glutamine, 100 U/ml penicillin and 100 ug/ml streptomycin into 1536-well solid-bottom white tissue culture treated Greiner Bio One Plates (789173-F) using a MultiDrop Combi (Thermofisher Scientific) dispenser and a small sterile cassette. One column was media alone to be used as a :"no cells" control. The plates were then covered with sterilized stainless steel gasketed lids from Kalypsys. After allowing cells to attach for 4 hours, 23 nL of test compound or control (negative control DMSO and positive control 9.2 uM Bortezomib-final) were added from a 1536-well polypropylene compound source plate to each well using a 1536 head pin tool from Kalypsys. Cells were then incubated for 48 hours at 37C, 95% relative humidity and 5% CO2. After 48 hours, plates were removed from the incubator and 3 uL of CellTiter-Glo (Promega) was added using an Aurora Flying Reagent Dispenser Bioraptor. Plates were incubated at room temperature for 10 minutes prior to reading the luminescence on the Viewlux (PerkinElmer). The relative luciferase units are used to calculate the percent activity using the activity of DMSO in the cells and no cells columns for normalization of no inhibition and full inhibition respectively.
# Potency is read from the fitted curve at half-maximal effect.
row,Structure (SMILES),Potency
1,O=C(CCCCCCC(=O)Nc1cccnc1)NO,5.26 µM (active)
2,Cc1noc(-c2ccc(CSCCC(=O)O)cc2)c1NC(=O)OC(C)c1ccccc1Cl (stereo not given),inactive
3,Cc1cc(O)c2c(c1)C(=O)c1cccc(O)c1C2=O,inactive
4,O=C(C=CC=Cc1ccc2c(c1)OCO2)N1CCCCC1,inactive
5,CCOC(=O)[C@H](CCc1ccccc1)N[C@@H](C)C(=O)N1[C@@H](C(=O)O)C[C@H]2CCC[C@@H]21,14.8 µM (active)
6,Cn1cc(-c2cnn3c(N)c(Br)c([C@H]4CCCNC4)nc23)cn1,0.118 µM (active)
7,C#C[C@]1(O)CC[C@@H]2[C@@H]3CCC4=CC(=O)CC[C@@H]4[C@H]3CC[C@@]21CC,inactive
8,CN1CCc2c(c3ccccc3n2Cc2ccc(C(=O)NO)cc2)C1,16.6 µM (active)
9,CS[C@H]1SC[C@@H]2C(=O)N(C)[C@H](C(C)C)C(=O)OC[C@H](NC(=O)c3cnc4ccccc4n3)C(=O)N[C@H](C)C(=O)N(C)[C@@H]1C(=O)N(C)[C@H](C(C)C)C(=O)OC[C@H](NC(=O)c1cnc3ccccc3n1)C(=O)N[C@H](C)C(=O)N2C,0.0026 µM (active)
10,C[C@H](NC(=O)C(C#N)=Cc1cccc(Br)n1)c1ccccc1,20.9 µM (active)
11,C[C@H](NC(=O)Cc1cc(F)cc(F)c1)C(=O)N[C@H](C(=O)OC(C)(C)C)c1ccccc1,inactive
12,COc1ccc2cc([S+]([O-])Cc3ncc(C)c(OC)c3C)nc2c1,inactive
13,C[C@@]12C(=O)OC(=O)[C@@]1(C)C1CCC2O1,4.18 µM (active)
14,N[C@H]1CN(c2c(F)cc3c(=O)c(C(=O)O)cn(C4C[C@@H]4F)c3c2Cl)CC12CC2 (stereo not given in full),inactive
15,C[N+](C)([O-])CCNc1ccc(NCC[N+](C)(C)[O-])c2c1C(=O)c1c(O)ccc(O)c1C2=O,16.6 µM (active)
16,O=C1NC(=O)[C@@H](c2cn3c4c(cccc24)CCC3)[C@H]1c1c[nH]c2ccccc12,0.526 µM (active)
17,C=CC(=O)N1CCc2ccc(-n3c(=O)ccc4cnc5ccc(-c6cnn(C)c6)cc5c43)cc21,3.32 µM (active)
18,COc1cc2c(Nc3ccc(Cl)c(Cl)c3F)ncnc2cc1OCC1C[C@@H]2CN(C)C[C@H]2C1,10.5 µM (active)
19,COc1cc(C(C)C)c(Oc2cnc(NC(CO)CO)nc2N)cc1I,1.05 µM (active)
20,COc1cc(C)c(C=CC(C)=CC=CC(C)=CC(=O)O)c(C)c1C,inactive

row,Structure (SMILES),Potency
1,Cn1cc(-c2ccc3ncc(Cc4ccc5ncccc5c4)n3n2)cn1,inactive
2,COc1cccc2c1C(=O)c1c(O)c3c(c(O)c1C2=O)C[C@@](O)(C(C)=O)C[C@H]3O[C@H]1C[C@H](N)[C@H](O)[C@H](C)O1,0.0662 µM (active)
3,CCC(C)CCCCC(=O)N[C@@H](CCN)C(=O)NC(C(=O)N[C@H](CCN)C(=O)N[C@@H]1CCNC(=O)C([C@@H](C)O)NC(=O)[C@@H](CCN)NC(=O)[C@@H](CCN)NC(=O)[C@@H](CC(C)C)NC(=O)[C@H](Cc2ccccc2)NC(=O)[C@H](CCN)NC1=O)[C@@H](C)O (stereo partly drawn) ({Octanoyl(6-Me)}-[Dab][ξThr(3R)][dDab][dDab][Dab]F[dL][dDab][dDab][ξThr(3R)]; lactam 4-C),inactive
4,Cc1cn([C@@H]2O[C@H](CO)[C@@H](O)[C@H]2F)c(=O)[nH]c1=O,inactive
5,C=C(C)[C@@H]1CC[C@]2(C)CC[C@]3(C)[C@H](CC[C@@H]4[C@@]5(C)CC[C@H](O)C(C)(C)[C@H]5CC[C@]43C)[C@@H]12,inactive
6,CC(C)(C)c1nc2c3cc[nH]c(=O)c3c3cc(F)ccc3c2[nH]1,5.9 µM (active)
7,CC(N[C@H]1CCCC[C@H]1NC(=O)c1ccc(Cl)cc1)c1cccc2ccccc12 (stereo not given in full),inactive
8,O=c1[nH]c(=O)n([C@H]2C[C@@H](O)[C@@H](CO)O2)cc1F,0.0935 µM (active)
9,Nc1ccn(C2CO[C@H](CO)O2)c(=O)n1 (stereo not given in full),inactive
10,COc1cc(O)c2c(c1)C1OC1C[C@H](O)[C@H](O)C(=O)C=CC[C@H](C)OC2=O (stereo not given in full),11.8 µM (active)
11,CN(C)CC[C@H](c1ccc(Cl)cc1)c1ccccn1,inactive
12,C[C@@H]1C(=O)O[C@H]2CC34[C@H]5C[C@@H](C(C)(C)C)C36[C@H](OC(=O)[C@@H]6O)O[C@@]4(C(=O)O5)[C@]21O (stereo not given in full),inactive
13,Cn1c(Nc2ccc(C(F)(F)F)cc2)nc2cc(Oc3ccnc(-c4ncc(C(F)(F)F)[nH]4)c3)ccc21,7.43 µM (active)
14,COc1cc(OC)cc(-c2ccc3ncc4ccc(=O)n(-c5ccc(N6CCNCC6)c(C(F)(F)F)c5)c4c3c2)c1,2.64 µM (active)
15,CNC(=O)c1ccc(Nc2cc(Nc3ccccc3S(=O)(=O)C(C)C)c3cc[nH]c3n2)nc1,4.18 µM (active)
16,CCCc1nc(C(C)(C)O)c(C(=O)O)n1Cc1ccc(-c2ccccc2-c2nn[nH]n2)cc1,inactive
17,C[C@H]1C[C@H]2[C@@H]3CCC4=CC(=O)C=C[C@]4(C)[C@@H]3C(=O)C[C@]2(C)[C@@]1(O)C(=O)CO,inactive
18,CCS(=O)(=O)Nc1ccc2[nH]c(O)c(C(=Nc3ccc(CN4CCCCC4)cc3)c3ccccc3)c2c1,0.132 µM (active)
19,Cc1coc2c1C(=O)C(=O)c1c-2ccc2c(C)cccc12,11.8 µM (active)
20,C#CCC(Cc1cnc2nc(N)nc(N)c2n1)c1ccc(C(=O)N[C@@H](CCC(=O)O)C(=O)O)cc1 (stereo not given in full),0.0372 µM (active)
